# In the supplement of paper PMC10681739:
# Target: T1, ETS1 (UniProt P14921)
# T1 sequence: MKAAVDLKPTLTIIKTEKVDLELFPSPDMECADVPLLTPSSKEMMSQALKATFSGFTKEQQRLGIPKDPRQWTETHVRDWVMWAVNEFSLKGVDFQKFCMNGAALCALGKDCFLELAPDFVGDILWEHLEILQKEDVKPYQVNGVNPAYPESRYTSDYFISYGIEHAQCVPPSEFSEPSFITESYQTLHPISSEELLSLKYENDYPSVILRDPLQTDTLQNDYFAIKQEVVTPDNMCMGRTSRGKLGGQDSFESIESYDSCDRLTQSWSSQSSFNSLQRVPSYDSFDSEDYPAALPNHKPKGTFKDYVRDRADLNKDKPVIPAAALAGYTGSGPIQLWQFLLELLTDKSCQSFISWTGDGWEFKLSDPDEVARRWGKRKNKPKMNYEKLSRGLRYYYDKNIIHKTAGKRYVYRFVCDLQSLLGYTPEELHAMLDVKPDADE
# Assay: ETS1 binding intensity (PBM fluorescence), ETS1 alone (arbitrary fluorescence units); higher = stronger binding
# Details: ETS1 concentration 1 nM; RUNX1 concentration 0 nM
# Method: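 Cooperative genomic-context PBM: 36-bp genomic probes with neighbouring ETS1 and RUNX1 sites, double-stranded on Agilent 4x180k arrays. Full-length recombinant human ETS1 (1 nM) was incubated alone or with RUNX1 (25 nM) and detected with anti-ETS1 antibody plus Alexa488 secondary. Value is the median fluorescence intensity over 4 replicate spots; the ETS1+RUNX1 data were normalised to the ETS1-only data using probes without RUNX1 sites. The 36-bp variable region sits on the array probe with constant linker/primer flanks that are not printed.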
row,Sequence,ETS1 binding intensity
1,TTTCTTCCTGTTTGCATCACCCCAAACCCACTATCA,514
2,CCCAACCATTTCCGCCACACCTCCAACCCACTGCCG,647
3,GCTGACCCGGAAGCGCTCGTGACCACCATCTCCGAC,1760
4,TGCAGTCTCAACTTCCTGCGGTCAAGTGATCCTTCA,654
5,AACAGGCAAAGGACAGGATGTGGTGAGCGTCGGCCC,4150
6,TGAAGGAGCGGAAGGGTTGCTTGCAGACCGCACGGT,574
7,AATAAACAGGAAGGTCTCTTGGAGCTGTGGTCTTGG,677
8,CCAGAGGGCGGAAGTGGGAGCTGCGACCGCGCTCCC,3670
9,CTGCGAGCTCAGAACGGAAACCACAGCAACTACCGT,2170
10,TGCCTCTTCCTGTGGCTGGGCTGTATCTGACCACAC,503
11,ACCCCAGGTACCGGAAGACCACAATTCCCAGGAGTC,2220
12,GAAGGCGGTTCCGGTTCGCGGCGGTTCCCGGGTTTT,515
13,TGAGGAGAGCGAGGAAGTGGTTTTCTCTTCGCACAG,691
14,CCCCTCAGCTTCCGGGTGCTGCGGCCGCGGCCGAGA,646
15,CACCCCCCCAGTGCAGGAAGTGGTTTTCGAGGGCAG,4490
16,GACATCCAGGAAGTGGTGAGAAACCACGTGTGTGTT,1630
17,CACGCCTGCGGAAGATGAAAACCACACGTCATGCAG,448
18,CTCTGAGCAGGAAGTGACAAAACCACGCAGGGCAGG,3150
19,CAGATCCGGCGTGGACGAAGCTCGGGAACCACAACA,353
20,GAGGGACAGGATGCCGCCAGGAACCACAAGAGCTTC,996

row,Sequence,ETS1 binding intensity
1,ACTTTAATAGAGTCCGGATGCGGTTAGGCTGACAGA,2670
2,GCGCGGCCCGGAAGGGGGTAACCGCTGAGTCTTTGA,794
3,AAAACGCGGAAATACGGTGGCTGCGGCCCGCGGGCA,494
4,AGTTGCTAAGGAAATGACTGCCCGCAGCGCCTGGCC,423
5,ATCTCAACTAGGAAATGTTTTTGTGACCACAAAGGG,620
6,ACATGGTCTCGCTTCCTGTTTACACCACAGAAAGCT,2820
7,CAAGGGAACATCCTTAAACAGCTTGTGGTATTGCTG,735
8,GTTCTTCCACGTCCGCGTTACCCACAACGGCAGTGG,564
9,TCTTCAGGCGTCTTTCCGGTGGTGGTCGTTTTTGCT,1530
10,GGGCCCACATCCGGCGCGCGCAACCGCAGCCTACTG,1120
11,ACAACCCGGAAGTTGGCGCAGCGCGGTTGCCAATGG,4350
12,ACCCTCTTTCCGGTGGAAAGCTGCGGCCTCCCAGAG,464
13,GCACCGTCTACCCGGAAGTTGTGGGCTGGGAGGGAT,5610
14,TGTCGTACATTTCCGCCTTGTGGGCACAATCTGATT,965
15,ATACTGAGTCATTTCCTGTGGTGTTATTGTGTTGTA,1760
16,GTCACAGGAAAGAAGGAGCCTCGCCTTAACCGCACC,447
17,GAAAGACAGGATGTGGGATAGATCTCAACCACCTTT,2590
18,AATCATCAGGGAAATGCAAATCAAAACCACAATCAG,547
19,ACCCTACTTCCGTTGCTGTGTTGCGGAGGTGACCTA,1210
20,TCCTAGCCATTTCCTATCCACCCTGTGGCTAATTTG,437
